Assay results from PubChem BioAssay (EPA / NIEHS).
Inconclusive results are not listed. Calls of active or inactive are those of the source. The calls were made as follows, unless noted: active = hit-call score of the fitted dose curve at least 0.9, where 1 is the maximum; inconclusive = response in the unintended direction; inactive = score below 0.9.

Key:
[1] = ATG_XTT_Cytotoxicity: Cytotoxicity Assessment in the Attagene TRANS-FACTORIAL HepG2 Assay (AID 2283584)
Procedure, shortened: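 HepG2 cells transiently transfected with GAL4-UAS multiple reporter units, dosed 24 h; cytotoxicity read by XTT as loss of signal versus DMSO baseline.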

[2] = read-out: Signal transducer and activator of transcription 3 (Homo sapiens) (UniProt P40763); experiment: LTEA_HepaRG_STAT3: Life Technologies and Expression Analysis (LTEA) Assay for Signal transducer and activator of transcription (STAT3) using HepaRG (AID 2283529; active = hit-call score of the fitted dose curve at least 0.9, where 1 is the maximum; inactive = score below 0.9); details: mRNA level, 48 h; actives raise or lower the signal
Procedure, shortened: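 Differentiated human HepaRG cells in serum-free induction medium were exposed in duplicate for 48 h to eight half-log concentrations up to 100 uM in 0.5% DMSO. STAT3 mRNA was quantified by TaqMan qRT-PCR, normalized to ACTB, GAPDH and POLR2A, and fitted bidirectionally against DMSO.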

[3] = read-out: solute carrier (SLCO1B1), SLCO1B1 (gene 10599); experiment: LTEA_HepaRG_SLCO1B1: Life Technologies and Expression Analysis (LTEA) Assay for solute carrier (SLCO1B1) using HepaRG (AID 2283530; active = hit-call score of the fitted dose curve at least 0.9, where 1 is the maximum; inactive = score below 0.9); details: mRNA level, 48 h; actives raise or lower the signal
Procedure, shortened: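 Differentiated human HepaRG cells were exposed for 48 h in serum-free induction medium to eight half-log concentrations, top 100 uM, in 0.5% DMSO. SLCO1B1 mRNA was measured by qRT-PCR, normalized to ACTB, GAPDH and POLR2A, and fitted bidirectionally against DMSO.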

[4] = read-out: sulfotransferase 2A1 (SULT2A1), SULT2A1 (gene 6822); experiment: LTEA_HepaRG_SULT2A1: Life Technologies and Expression Analysis (LTEA) Assay for sulfotransferase 2A1 (SULT2A1) using HepaRG (AID 2283531; active = hit-call score of the fitted dose curve at least 0.9, where 1 is the maximum; inactive = score below 0.9); details: mRNA level, 48 h; actives raise or lower the signal
Procedure, shortened: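 HepaRG human liver cells, 48 h exposure in serum-free induction medium to 8 half-log concentrations topping at 100 µM (0.5% DMSO), duplicate wells. SULT2A1 mRNA measured by TaqMan qRT-PCR, normalized to ACTB/GAPDH/POLR2A; bidirectional fit against DMSO.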

[5] = read-out: Transforming Growth Factor (TGFA), TGFA (gene 7039); experiment: LTEA_HepaRG_TGFA: Life Technologies and Expression Analysis (LTEA) Assay for Transforming Growth Factor (TGFA) using HepaRG (AID 2283532; active = hit-call score of the fitted dose curve at least 0.9, where 1 is the maximum; inactive = score below 0.9); details: mRNA level, 48 h; actives raise or lower the signal
Procedure, shortened: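 Differentiated human HepaRG cells, plated 48 h then switched to serum-free induction medium, were exposed in duplicate for 48 h to 8-point half-log series from 100 uM in 0.5% DMSO. TGFA mRNA measured by qRT-PCR, normalized to ACTB/GAPDH/POLR2A, bidirectional fit versus DMSO.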

[6] = read-out: Transforming Growth Factor (TGFB1), TGFB1 (gene 7040); experiment: LTEA_HepaRG_TGFB1: Life Technologies and Expression Analysis (LTEA) Assay for Transforming Growth Factor (TGFB1) Transporter using HepaRG (AID 2283533; active = hit-call score of the fitted dose curve at least 0.9, where 1 is the maximum; inactive = score below 0.9); details: mRNA level, 48 h; actives raise or lower the signal
Procedure, shortened: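 Differentiated HepaRG cells exposed 48 hr in serum-free induction medium to eight half-log concentrations up to 100 uM (0.5% DMSO), duplicate; TGFB1 mRNA by TaqMan qRT-PCR normalised to ACTB, GAPDH, POLR2A; bidirectional fit against DMSO.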

[7] = read-out: TIMP1, TIMP1 (gene 7076); experiment: LTEA_HepaRG_TIMP1: Life Technologies and Expression Analysis (LTEA) Assay for TIMP1 using HepaRG (AID 2283534; active = hit-call score of the fitted dose curve at least 0.9, where 1 is the maximum; inactive = score below 0.9;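 also: TaqMan qRT-PCR signal normalized to ACTB GAPDH and POLR2A housekeeping genes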); details: mRNA level, 48 h; actives raise or lower the signal
Procedure, shortened: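 Differentiated HepaRG cells exposed 48 h in serum-free induction medium, duplicates, eight half-log concentrations from 100 uM in 0.5% DMSO. TIMP1 mRNA by qRT-PCR normalized to ACTB, GAPDH, POLR2A; bidirectional fitting against DMSO.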

[8] = read-out: Tumor necrosis factor receptor 1 (TNFRSF1A), TNFRSF1A (gene 7132); experiment: LTEA_HepaRG_TNFRSF1A: Life Technologies and Expression Analysis (LTEA) Assay for Tumor necrosis factor receptor 1 (TNFRSF1A) using HepaRG (AID 2283535; active = hit-call score of the fitted dose curve at least 0.9, where 1 is the maximum; inactive = score below 0.9); details: mRNA level, 48 h; actives raise or lower the signal
Procedure, shortened: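 Differentiated HepaRG cells in serum-free induction medium, exposed 48 h in duplicate to 8 half-log concentrations up to 100 uM in 0.5% DMSO. TNFRSF1A mRNA by Fluidigm TaqMan qRT-PCR, normalized to ACTB, GAPDH, POLR2A; bidirectional fit.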

[9] = read-out: Thyroid Hormone Responsive (THRSP), THRSP (gene 7069); experiment: LTEA_HepaRG_THRSP: Life Technologies and Expression Analysis (LTEA) Assay for Thyroid Hormone Responsive (THRSP) using HepaRG (AID 2283536; active = hit-call score of the fitted dose curve at least 0.9, where 1 is the maximum; inactive = score below 0.9); details: mRNA level, 48 h; actives raise or lower the signal
Procedure, shortened: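 Differentiated human HepaRG cells were exposed in duplicate for 48 h in serum-free induction medium to eight concentrations (top 100 uM, half-log steps, 0.5% DMSO). Expression was quantified by TaqMan qRT-PCR, normalized to ACTB, GAPDH and POLR2A, with bidirectional fitting against DMSO.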

[10] = read-out: Cellular tumor antigen p53 (Homo sapiens) (UniProt P04637); experiment: LTEA_HepaRG_TP53: Life Technologies and Expression Analysis (LTEA) Assay for Tumor Protein P53 (TP53) using HepaRG (AID 2283537; active = hit-call score of the fitted dose curve at least 0.9, where 1 is the maximum; inactive = score below 0.9); details: mRNA level, 48 h; actives raise or lower the signal
Procedure, shortened: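 TP53 transcript measured by qRT-PCR, normalized to three housekeeping genes, after 48 h treatment of human HepaRG cultures with chemicals from 100 uM downward in half-log steps (0.5% DMSO vehicle, serum-free induction medium). Up- or down-regulation fitted against DMSO.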

[11] = read-out: UDP glucuronosyltransferase (UGT1A1), UGT1A1 (gene 54658); experiment: LTEA_HepaRG_UGT1A1: Life Technologies and Expression Analysis (LTEA) Assay for UDP glucuronosyltransferase (UGT1A1) using HepaRG (AID 2283538; active = hit-call score of the fitted dose curve at least 0.9, where 1 is the maximum; inactive = score below 0.9); details: mRNA level, 48 h; actives raise or lower the signal
Procedure, shortened: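 HepaRG cells, 0.5% DMSO vehicle, 48 h exposure in serum-free induction medium to 8-point half-log series topping at 100 uM, in duplicate. UGT1A1 mRNA by Fluidigm qRT-PCR, normalized to ACTB/GAPDH/POLR2A; bidirectional fit versus DMSO.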

[12] = read-out: UDP glucuronosyltransferase (UGT1A6), UGT1A6 (gene 54578); experiment: LTEA_HepaRG_UGT1A6: Life Technologies and Expression Analysis (LTEA) Assay for UDP glucuronosyltransferase (UGT1A6) using HepaRG (AID 2283539; active = hit-call score of the fitted dose curve at least 0.9, where 1 is the maximum; inactive = score below 0.9); details: mRNA level, 48 h; actives raise or lower the signal
Procedure, shortened: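 Differentiated HepaRG cells, ~100,000/well, were exposed for 48 h in serum-free induction medium with 0.5% DMSO to 8-point half-log series topping at 100 uM, in duplicate. mRNA measured by Fluidigm TaqMan qRT-PCR, normalized to ACTB, GAPDH and POLR2A.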

[13] = read-out: X-box binding protein 1 (XBP1), XBP1 (gene 7494); experiment: LTEA_HepaRG_XBP1: Life Technologies and Expression Analysis (LTEA) Assay for X-box binding protein 1 (XBP1) using HepaRG (AID 2283540; active = hit-call score of the fitted dose curve at least 0.9, where 1 is the maximum; inactive = score below 0.9); details: mRNA level, 48 h; actives raise or lower the signal
Procedure, shortened: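 Differentiated human HepaRG cells in serum-free induction medium exposed 48 h in duplicate to eight half-log concentrations up to 100 uM in 0.5% DMSO. XBP1 mRNA measured by Fluidigm TaqMan qRT-PCR, normalized to ACTB, GAPDH, POLR2A; bidirectional fitting against DMSO.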

[14] = LTEA_HepaRG_LDH_cytotoxicity: Cytotoxicity Assessment in the Life Technologies and Expression Analysis (LTEA) Assay (AID 2283563)
Procedure, shortened: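 Differentiated HepaRG cells in serum-free induction medium, exposed 48 h in duplicate to 8 half-log concentrations up to 100 uM in 0.5% DMSO. Cytotoxicity from LDH measured in spent medium, fit relative to DMSO.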

[15] = TOX21_p53_BLA_p2_viability: Viability Assessment in the Tox21 HCT-116 p53 Agonism Beta-lactamase Assay, Phase 2 (AID 2283591);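 also: compound exposure lasted 16 h at 37 °C; actives lower the ATP signal meaning cytotoxicity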
Procedure, shortened: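 HCT-116 p53-bla cells (4000/well) rested 5 h at 37C, then received compounds in DMSO (217-fold dilution) for 16 h at 37C, 5% CO2. After the CCF4 read, CellTiter-Glo was added; ATP luminescence was read after 30 min at room temperature.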

[16] = molecular target: Cellular tumor antigen p53 (Homo sapiens) (UniProt P04637); experiment: TOX21_p53_BLA_p3_ratio: Tox21 HCT-116 p53 Agonism Beta-lactamase Assay, Ratio, Phase 3 (AID 2283596)
Chain of Cellular tumor antigen p53 (Homo sapiens) (P04637 whole entry, looked up): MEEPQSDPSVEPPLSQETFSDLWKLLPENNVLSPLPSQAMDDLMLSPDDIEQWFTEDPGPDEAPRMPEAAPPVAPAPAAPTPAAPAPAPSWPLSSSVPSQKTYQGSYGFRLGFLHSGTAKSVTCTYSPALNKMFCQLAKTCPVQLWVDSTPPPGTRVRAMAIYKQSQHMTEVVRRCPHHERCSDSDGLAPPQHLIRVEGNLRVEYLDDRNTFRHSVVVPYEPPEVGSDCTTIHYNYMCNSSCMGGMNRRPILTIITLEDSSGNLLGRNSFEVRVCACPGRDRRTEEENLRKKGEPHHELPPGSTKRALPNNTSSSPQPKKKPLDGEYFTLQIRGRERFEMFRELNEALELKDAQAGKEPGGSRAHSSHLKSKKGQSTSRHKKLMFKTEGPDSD
Procedure, shortened: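 HCT116 p53-bla cells (4000/well) given compound in DMSO (217-fold dilution) after 5 h, incubated 16 h at 37C. CCF4-AM substrate 2 h at room temperature; 460/530 nm emission ratio, gain fitted against DMSO.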

[17] = TOX21_p53_BLA_p4_viability: Viability Assessment in the Tox21 HCT-116 p53 Agonism Beta-lactamase Assay, Phase 4 (AID 2283597);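 also: hits lower the luminescence signal meaning cytotoxicity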
Procedure, shortened: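 HCT-116 p53-bla cells, 4000/well, dosed after 5 h attachment and incubated 16 h at 37 °C, 5% CO2. Viability from CellTiter-Glo ATP luminescence after 30 min at room temperature, taken after the beta-lactamase read; loss of signal indicates cytotoxicity.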

[18] = molecular target: Cellular tumor antigen p53 (Homo sapiens) (UniProt P04637); experiment: TOX21_p53_BLA_p5_ratio: Tox21 HCT-116 p53 Agonism Beta-lactamase Assay, Ratio, Phase 5 (AID 2283599)
Procedure, shortened: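 HCT-116 cells carrying a p53-inducible beta-lactamase reporter were seeded at 4000 cells/well and dosed after 5 h with compound in DMSO (217-fold dilution). After 16 h at 37C, CCF4-AM substrate was added for 2 h, and the 460/530 nm emission ratio was scored as gain-of-signal versus DMSO.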

Chain of Signal transducer and activator of transcription 3 (Homo sapiens) (P40763 whole entry, looked up): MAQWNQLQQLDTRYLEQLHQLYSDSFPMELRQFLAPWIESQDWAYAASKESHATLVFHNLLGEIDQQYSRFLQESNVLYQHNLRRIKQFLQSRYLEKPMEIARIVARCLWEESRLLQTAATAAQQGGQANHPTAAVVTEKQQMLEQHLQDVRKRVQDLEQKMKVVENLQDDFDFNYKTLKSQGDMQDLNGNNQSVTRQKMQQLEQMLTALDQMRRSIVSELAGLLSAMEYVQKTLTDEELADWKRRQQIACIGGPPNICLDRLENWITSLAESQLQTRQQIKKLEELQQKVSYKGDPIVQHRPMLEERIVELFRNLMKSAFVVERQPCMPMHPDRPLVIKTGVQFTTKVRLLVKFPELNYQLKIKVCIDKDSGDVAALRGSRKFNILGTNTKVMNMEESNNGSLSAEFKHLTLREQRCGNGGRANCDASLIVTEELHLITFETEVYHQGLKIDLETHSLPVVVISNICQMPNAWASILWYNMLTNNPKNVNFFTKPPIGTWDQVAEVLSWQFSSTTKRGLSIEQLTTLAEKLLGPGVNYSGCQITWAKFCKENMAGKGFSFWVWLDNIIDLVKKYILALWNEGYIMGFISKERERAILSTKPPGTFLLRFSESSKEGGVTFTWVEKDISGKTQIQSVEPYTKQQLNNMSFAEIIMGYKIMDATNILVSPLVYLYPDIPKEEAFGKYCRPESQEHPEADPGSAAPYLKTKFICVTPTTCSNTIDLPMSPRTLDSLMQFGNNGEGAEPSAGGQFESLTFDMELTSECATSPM

## CCCCCCCCCCCCOC(C)=O
[1]
  outcome: inactive

## CCO[Si](CCC#N)(OCC)OCC
[1]
  outcome: inactive

## O=C1CCC(=O)N1
[1]
  outcome: inactive

## O=C1OCc2ccccc21
[1]
  outcome: inactive

## CC(C)N(c1ccccc1)C(C)C
[1]
  outcome: inactive

## CCC=C(C)C=O
[1]
  outcome: inactive

## CCC(=O)OC/C=C(\C)CCC=C(C)C
[1]
  outcome: inactive

## Cc1cccc(C)c1
[1]
  outcome: inactive

## CCCOC(=O)CC
[1]
  outcome: inactive

## CCCC1CCC(=O)CC1
[1]
  outcome: inactive

## C=C(C)C(=O)OCCOCCOC(=O)C(=C)C
[1]
  outcome: inactive

## COC(=O)c1ccc(C(=O)OC)cc1
[2]
  outcome: inactive
[3]
  outcome: inactive
[4]
  outcome: inactive
[5]
  outcome: inactive
[6]
  outcome: inactive
[7]
  outcome: inactive
[8]
  outcome: inactive
[9]
  outcome: inactive
[10]
  outcome: inactive
[11]
  outcome: inactive
[12]
  outcome: inactive
[13]
  outcome: inactive
[14]
  outcome: inactive
[1]
  outcome: inactive
[15]
  outcome: inactive
[16]
  outcome: inactive
[17]
  outcome: inactive
[18]
  outcome: inactive
